Data published in PubChem BioAssay AID651821 (The Scripps Research Institute Molecular Screening Center, 2012).
“And” between values parts separate entries of the source, which are not always exact repeats. Equal entries are not always repeated. About 4,700 (1.3%) of roughly 370,000 compounds were called active.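 How the source made its calls: active means inhibition above the plate cutoff, the mean of all test compounds on that plate plus 3 SD (cut at about 35% in these data); inactive means the rest.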 The sample as a whole holds a higher share of actives than the screen did. More than one record can exist for a structure, and the calls need not agree.

Assay: small molecules binding CAG repeat RNA – biochemical, fluorescence, primary screen (AID 651821);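 further: 0% = DMSO alone and 100% = 100 µM mitoxantrone as full dye displacement; higher means more dye released from RNA so lower well fluorescence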
Conditions: r(CAG) RNA repeat, TO-PRO-1 dye displacement fluorescence; at 3 µM; stronger effect = higher value
With COc1ccc(NC(=O)CC2COc3ccccc3O2)c(OC)c1 (stereo unspecified) the inhibition was -0.79% (inactive).
For O=C(/C=C/Nc1ccc(S(=O)(=O)Nc2cnc3ccccc3n2)cc1)c1cccnc1, the inhibition was 5.52% (inactive).
With C=CCSc1nsc(NC(=O)Nc2cccc(C(C)=O)c2)n1 the inhibition was 60.2% (active).
For Cc1ccc(-c2nc3ccc(Br)cn3c2Cc2ccccc2C(F)(F)F)cc1, the inhibition was 30.3% (inactive).
With Cc1ccc(Nc2nc(CSc3nnnn3-c3ccccc3)cc(=O)[nH]2)cc1 the inhibition was 46.6% (active).
With COc1ccc(C2=CN(Cc3ccccc3)C(c3ccc(OC)cc3)CC2=O)cc1 (stereo unspecified) the inhibition was 2.54% (inactive).
In the case of O=C(CCCOc1ccccc1)Nc1cccc(C(=O)O)c1, the inhibition is reported as 6.14% (inactive).
In the case of COCc1[nH]nc2c1C(c1ccccc1)N(c1ccccc1)C2=O (stereo unspecified), the inhibition is reported as -0.7% (inactive).
For Cc1cc(N2C(=O)C(O)=C(C(=O)c3ccc(C)o3)C2c2ccc(OCc3ccccc3)cc2)no1 (stereo unspecified), the inhibition was 49.3% (active).
In the case of COc1ccc(C2CC=C(C(=O)O)C(c3ccccc3F)N2S(=O)(=O)c2ccc(C)cc2)cc1OC (stereo unspecified), the inhibition is reported as 24.2% (inactive).
With N#Cc1ccc(C(C(=O)NCc2ccccc2)n2c(=O)c(-c3ccco3)nc3ccccc32)cc1 (stereo unspecified) the inhibition was 38.9% (active).
For COc1ccc(Cl)cc1-n1c(=S)sc2c(=O)n(-c3ccc(F)cc3)c(SCC(=O)O)nc21, the inhibition was 40.9% (active).
For CCOc1ccc(C(=O)NC2CCN(CC(=O)NCc3cccs3)CC2)cc1, the inhibition was -7.65% (inactive).
With COC(=O)C1[C@H]2SC(C)(C)C(C(=O)OC)N2C(=O)N1Cc1nc2ccccc2s1 (stereo partly specified) the inhibition was -2.88% (inactive).
For Nn1c(SCC(=O)Nc2ccc(S(N)(=O)=O)cc2)nnc1-c1n[nH]c2c1CCC2, the inhibition was 3.81% (inactive).
In the case of CCOC(=O)[C@@]12CCC3=C1N(CCC3)C(=O)[C@H](CC(=O)N1CCN(C(=O)c3ccco3)CC1)C2, the inhibition is reported as 4.55% (inactive).
In the case of CC(c1ccc(N)cc1)c1cn(C)c2ccccc12 (stereo unspecified), the inhibition is reported as 7.15% (inactive).
For CCn1c2ccccc2c2cc(NC(=O)CSc3nnc(-c4ccccc4)n3-c3ccc(C)cc3)ccc21, the inhibition was 11.4% (inactive).
For COc1cc(/C=C/C(=O)O)cc(S(=O)(=O)Nc2ccccc2C(=O)NCCc2ccccc2)c1OC, the inhibition was 31.7% (inactive).
For Cc1ccc(Cc2nnc(SCC(=O)Nc3ccccc3C)[nH]c2=O)cc1, the inhibition was 15.2% (inactive).
In the case of CC(=O)Nc1ccc(S(=O)(=O)N(CCc2ccccc2)CC(=O)N/N=C/c2ccc(C(=O)O)cc2)cc1, the inhibition is reported as 40.4% (active).
For CCCCCCN1CCS(=O)(=O)N(Cc2ccc(C(F)(F)F)cc2)C(C(=O)OC)C1 (stereo unspecified), the inhibition was 0.66% (inactive).
For Cc1cc2nc(-c3ccco3)c(Cc3cccc(F)c3)n2c(C)c1Br, the inhibition was 37% (active).
In the case of O=C(COC(=O)c1ccc2ncsc2c1)Nc1ccc(Cl)cc1, the inhibition is reported as 7.21% (inactive).
With COc1ccc(CCNC(=O)COC(=O)c2cc(=O)c3ccccc3o2)cc1 the inhibition was 0.17% (inactive).
With O=C(Nc1cccc(Cl)c1)Nc1ccccc1NS(=O)(=O)c1cccs1 the inhibition was 48.5% (active).
With COc1ccccc1CCNC(=O)C1CCN(c2nc(C)cc(C)n2)CC1 the inhibition was -2.28% (inactive).
For NNc1cccc(C=Cc2ccccc2)cc1=O, the inhibition was 40.1% (active).
For Cc1ccc(/C=C/C(=O)Nc2ccc([N+](=O)[O-])c(NC(=O)/C=C/c3ccc(C)o3)c2)o1, the inhibition was 51% (active).
For O=C(c1c[nH]c2ccccc12)N1CCC(Oc2cccnc2)CC1, the inhibition was 0.25% (inactive).
For CNS(=O)(=O)c1ccc(NC(=O)C2CC(=O)N(c3ccc(Cl)cc3)C2)cc1 (stereo unspecified), the inhibition was 6.47% (inactive).
With COC(=O)C1=C(C)N(Cc2ccccc2C(F)(F)F)C(=NCc2ccc(OC)cc2)NC1c1cccc(C(F)(F)F)c1 (stereo unspecified) the inhibition was 1.76% (inactive).
For N#Cc1ccc(OCCCN2CCC(C(O)(c3ccccc3)c3ccccc3)CC2)c(F)c1, the inhibition was -1.54% (inactive).
With O=c1[nH]c(-c2ccccc2)cn1C1CCN(Cc2ccc(-c3nc4ccc(F)cc4nc3-c3ccccc3)cc2)CC1 the inhibition was 14.3% (inactive).
With CCOC(=O)C1=C(O)/C(=C/c2cc(C)n(-c3ccccc3)c2C)N=C1C the inhibition was 8.38% (inactive).
With Cc1cc(C)c(C#N)c(SCc2ccc3c(c2)OCO3)n1 the inhibition was 4% (inactive).
For CC(=O)C1=C(O)C(=O)N(c2ccc(S(N)(=O)=O)cc2)C1c1ccccc1F (stereo unspecified), the inhibition was 2.58% (inactive).
For CCn1cc(/C=C(\NC(=O)c2ccc(C)cc2)C(=O)NCCN2CCOCC2)c2ccccc21, the inhibition was -0.63% (inactive).
In the case of O=C(CSCc1ccc([N+](=O)[O-])cc1)NCCSCc1ccccc1, the inhibition is reported as -2.49% (inactive).
In the case of COc1cc(NC(=O)C2=CC(c3ccco3)=NS(=O)(=O)N2C)cc(OC)c1OC, the inhibition is reported as 1.85% (inactive).
In the case of COc1ccc(S(=O)(=O)NCCc2c[nH]c3ccccc23)cc1OC, the inhibition is reported as 35.2% (active).
For COc1ccc(Cc2nnc(SCC(=O)Nc3ccc(C)c(Cl)c3)[nH]c2=O)cc1, the inhibition was 70.4% (active).
For Cc1ccc(S(=O)(=O)NNC(=O)/C=C/c2cccc(F)c2)cc1, the inhibition was 3.74% (inactive).
With CC[C@H](C)[C@H]1CNC(=O)C(=O)N1CC1CCN(CCc2ccc(OC)c(OC)c2)CC1 the inhibition was 3.94% (inactive).
In the case of CCOC(=O)c1c(NC(=O)CN2C(=O)NC3(CCC(C)CC3)C2=O)sc(C)c1CC (stereo unspecified), the inhibition is reported as -14% (inactive).
For O=C(CN1CCCc2ccccc21)NCc1ccc(F)cc1, the inhibition was 5.24% (inactive).
With CC(C)CSc1nnc(-c2cccnc2)n1Cc1ccccc1 the inhibition was -1.04% (inactive).
With CC(=O)C1=C(C)N(Cc2ccc(Cl)cc2)C(=S)NC1c1ccc(F)cc1 (stereo unspecified) the inhibition was 5.48% (inactive).
With Cc1c(C(C)c2ccccc2O)[nH]c2ccccc12 (stereo unspecified) the inhibition was 4.84% (inactive).
With Cc1ccc2nc(SCC(=O)N3CC(C)OC(C)C3)nc(=O)n2c1 (stereo unspecified) the inhibition was -10.3% (inactive).
In the case of CCn1c(SCC(C)=O)nc2sc3c(c2c1=O)CCCC3, the inhibition is reported as 4.43% (inactive).
In the case of O=C(NCC1COc2ccccc2O1)c1ccc(NC(=O)c2cc(F)ccc2F)cc1 (stereo unspecified), the inhibition is reported as 4.71% (inactive).
In the case of Cc1ccc(-c2nnc(SCC(=O)Nc3ccc(Oc4ccccc4)cc3)n2Cc2ccco2)cc1, the inhibition is reported as 10.4% (inactive).
In the case of COc1ccc(-n2c(SCC(=O)Nc3ccc4cn[nH]c4c3)nnc2-c2cccnc2)cc1, the inhibition is reported as 5.12% (inactive).
For O=C(OC12CCCN(C1)/C(=C/c1ccccc1)C2)c1ccco1 (stereo unspecified), the inhibition was 3.14% (inactive).
In the case of CCN1CCN(C(=O)N[C@@H](C(=O)N[C@@H]2C(=O)N3C(C(=O)O)=C(CSc4nnnn4C)CS[C@H]23)c2ccc(O)cc2)C(=O)C1=O, the inhibition is reported as 8.44% (inactive).
For CCN(CC(=O)Nc1c(F)cccc1F)C(=O)CN1c2cccc3cccc(c23)S1(=O)=O, the inhibition was -4.19% (inactive).
For COc1cccc(NC(=O)COC(=O)c2ccc3ccccc3n2)c1, the inhibition was 7.26% (inactive).
For Cc1ccc(CNC(=O)Nc2nnc([C@H]3C[C@H](O)[C@@H](CO)O3)s2)cc1, the inhibition was 6.41% (inactive).
With CO/N=C(\C(=O)N[C@@H]1C(=O)N2C(C(=O)O)=C(COC(C)=O)CS[C@H]12)c1csc(N)n1 (stereo in doubt) the inhibition was 31% (inactive) and 22.6% (inactive) and 37.5% (active).
In the case of O=C(NN=Cc1ccco1)C(=O)Nc1ccc(Cl)c([N+](=O)[O-])c1, the inhibition is reported as 6.16% (inactive).
In the case of CCC(NC(=O)C1C2C=CC3(CN(Cc4ccccc4)C(=O)C13)O2)c1ccccc1 (stereo unspecified), the inhibition is reported as 0.21% (inactive).
For CCC(CO)Nc1cccc2c1S(=O)(=O)N(Cc1cn(Cc3ccccc3C(F)(F)F)nn1)Cc1ccccc1O2 (stereo unspecified), the inhibition was 7.47% (inactive).
With COc1ccc(N2CCN(CCNS(=O)(=O)c3ccc([N+](=O)[O-])cc3)CC2)cc1 the inhibition was 0.28% (inactive).
For CN1C(=O)C(Br)(Br)CC1c1cccnc1 (stereo unspecified), the inhibition was 1.36% (inactive).
In the case of CCc1nnc(NS(=O)(=O)c2ccc(NC(=O)c3cccc(OC(F)(F)C(F)F)c3)cc2)s1, the inhibition is reported as 72.6% (active).
With CCOC(=O)c1nnn(CC(=O)Nc2cccc(F)c2)c1C(=O)OCC the inhibition was -2.22% (inactive).
In the case of COc1ccccc1C1C(C#N)=C(N)Oc2c1c(-c1ccccc1)nn2-c1ccccc1 (stereo unspecified), the inhibition is reported as 54.6% (active).
With COc1ccc2[nH]c3c(C)c4cc[n+](C)cc4c(C)c3c2c1 the inhibition was 39.2% (active).
In the case of COc1ccc(CNS(=O)(=O)c2cc(-c3cc(C)no3)ccc2C(C)C)cc1, the inhibition is reported as 1.21% (inactive).
For CN(C)S(=O)(=O)c1cccc(-c2nn(-c3ccccc3)cc2/C=C2\SC(=S)N(CC(=O)O)C2=O)c1, the inhibition was 63.9% (active).
For O=C(OC12CCCN(C1)/C(=C/c1cccnc1)C2)C1CCCC1 (stereo unspecified), the inhibition was -0.17% (inactive).
In the case of CSc1ccc(/C=N/N2CCN(Cc3ccccc3Cl)CC2)cc1, the inhibition is reported as -3.03% (inactive).
In the case of Nn1c(SCC(=O)Nc2cccc3ccccc23)nnc1-c1cc(-c2ccc(F)cc2)n[nH]1, the inhibition is reported as 9.39% (inactive).
In the case of CC1(C(=O)NS(=O)(=O)c2ccc(C#N)cc2)CCN1C(=O)CC1CCCC1 (stereo unspecified), the inhibition is reported as 1.94% (inactive).
For COCc1nnc(NC(=O)CS(=O)(=O)Cc2ccccc2)s1, the inhibition was 4.38% (inactive).
In the case of CN(c1ccccc1)S(=O)(=O)c1ccc(C(=O)NCc2cccnc2)cc1, the inhibition is reported as 2.25% (inactive).
For COCC(C)NC(=O)COc1nncc2ccccc12 (stereo unspecified), the inhibition was -0.71% (inactive).
With N#Cc1c(NC(=O)C2CC(Cl)=CCC2C(=O)O)sc2c1CCCCC2 (stereo unspecified) the inhibition was 42.8% (active).
For Cc1cc(NS(=O)(=O)c2ccc(NC(=S)NC(=O)c3ccc(F)cc3Cl)cc2)no1, the inhibition was 33.1% (inactive).
With Cc1cccc(N=Nc2c(O)[nH]c3ccc(F)cc23)c1 the inhibition was 17.5% (inactive).
